Laboratory results as given in publication PMC8384837, “Expanding the binding specificity for RNA recognition by a PUF domain”.
Numbering of substitutions follows the chain as printed.

How the values were obtained:
Assay in all cases: yeast three-hybrid, YBZ-1, SC-Leu-His + 0.5 mM 3-AT, 4 days
Conditions in all cases: tags: N-Gal4 AD-HA kept; label: inside an RPR1-promoter hybrid RNA with tandem MS2 sites; ssRNA
PUM1 PUF domain R5-GQW = PUM1 PUF domain R5-GQW (Homo sapiens, UniProt Q14671 828-1176, C1007G;R1008Q;Q1011W)
Summary of the method: (§1)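 Matching RNA elements and Pumilio-1 PUF domain libraries, randomized at the three base-contacting residues of every repeat, were co-expressed from a centromeric plasmid in strain YBZ-1 (LexA–MS2 coat fusion, HIS3 reporter). The repeat regions were PCR-amplified and Illumina-sequenced from cells grown four days on SC-Leu (input) or SC-Leu-His + 0.5 mM 3-AT (selection). The interaction score is the log change in variant frequency from input to selection. It is computed in log2, with a pseudocount of 1 for absent variants.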

PUM1 PUF domain R5-MYS = PUM1 PUF domain R5-MYS (Homo sapiens, UniProt Q14671 828-1176, C1007M;R1008Y;Q1011S)
Summary of the method: as §1

PUM1 PUF domain R5-TRG = PUM1 PUF domain R5-TRG (Homo sapiens, UniProt Q14671 828-1176, C1007T;Q1011G)
Summary of the method: as §1

PUM1 PUF domain R5-GLW = PUM1 PUF domain R5-GLW (Homo sapiens, UniProt Q14671 828-1176, C1007G;R1008L;Q1011W)
Summary of the method: as §1

PUM1 PUF domain R8-RWK = PUM1 PUF domain R8-RWK (Homo sapiens, UniProt Q14671 828-1176, N1122R;Y1123W;Q1126K)
Summary of the method: as §1

PUM1 PUF domain R8-RFH = PUM1 PUF domain R8-RFH (Homo sapiens, UniProt Q14671 828-1176, N1122R;Y1123F;Q1126H)
Summary of the method: as §1

PUM1 PUF domain R8-RFP = PUM1 PUF domain R8-RFP (Homo sapiens, UniProt Q14671 828-1176, N1122R;Y1123F;Q1126P)
Summary of the method: as §1

PUM1 PUF domain R6-CHR = biological target: T1, PUM1 PUF domain R6-CHR (Homo sapiens, UniProt Q14671 828-1176, N1043C;Y1044H;Q1047R)
T1 sequence: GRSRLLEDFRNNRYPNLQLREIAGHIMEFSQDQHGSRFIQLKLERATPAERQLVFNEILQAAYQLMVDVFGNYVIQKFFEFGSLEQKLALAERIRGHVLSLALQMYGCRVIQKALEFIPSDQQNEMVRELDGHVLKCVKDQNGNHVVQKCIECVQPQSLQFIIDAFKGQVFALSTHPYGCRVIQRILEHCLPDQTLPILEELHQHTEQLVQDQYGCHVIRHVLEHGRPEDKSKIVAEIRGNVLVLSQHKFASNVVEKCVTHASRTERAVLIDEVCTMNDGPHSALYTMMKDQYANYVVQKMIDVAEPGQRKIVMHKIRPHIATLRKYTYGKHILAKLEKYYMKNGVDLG
Summary of the method: as §1

PUM1 PUF domain R4-VSL = PUM1 PUF domain R4-VSL (Homo sapiens, UniProt Q14671 828-1176, N971V;H972S;Q975L)
Summary of the method: as §1

PUM1 PUF domain R6-VFQ = biological target: T2, PUM1 PUF domain R6-VFQ (Homo sapiens, UniProt Q14671 828-1176, N1043V;Y1044F)
T2 sequence: T1 sequence with C216V, H217F, R220Q
Summary of the method: as §1

PUM1 PUF domain R6-LWQ = biological target: T3, PUM1 PUF domain R6-LWQ (Homo sapiens, UniProt Q14671 828-1176, N1043L;Y1044W)
T3 sequence: T1 sequence with C216L, H217W, R220Q
Summary of the method: as §1

PUM1 PUF domain R5-RGW = PUM1 PUF domain R5-RGW (Homo sapiens, UniProt Q14671 828-1176, C1007R;R1008G;Q1011W)
Summary of the method: as §1

PUM1 PUF domain R5-KGD = PUM1 PUF domain R5-KGD (Homo sapiens, UniProt Q14671 828-1176, C1007K;R1008G;Q1011D)
Summary of the method: as §1

PUM1 PUF domain R5-HKE = PUM1 PUF domain R5-HKE (Homo sapiens, UniProt Q14671 828-1176, C1007H;R1008K;Q1011E)
Summary of the method: as §1

PUM1 PUF domain R2-DWE = PUM1 PUF domain R2-DWE (Homo sapiens, UniProt Q14671 828-1176, N899D;Y900W;Q903E)
Summary of the method: as §1

PUM1 PUF domain R3-RTW = PUM1 PUF domain R3-RTW (Homo sapiens, UniProt Q14671 828-1176, C935R;R936T;Q939W)
Summary of the method: as §1

PUM1 PUF domain R4-VPQ = PUM1 PUF domain R4-VPQ (Homo sapiens, UniProt Q14671 828-1176, N971V;H972P)
Summary of the method: as §1

PUM1 PUF domain R1-KSN = PUM1 PUF domain R1-KSN (Homo sapiens, UniProt Q14671 828-1176, S863K;R864S;Q867N)
Summary of the method: as §1

Sequence: GGCUAGAACUAGUGGAUCCCCCGGCGCCCGGCGGCUCGAGCCCGGGUAAGUGUUAAUAGUCUGCAUGCCGCCGGGCGCCAUGCCUGCAGGUCGACUCUAGAAAACAUG
- binding signal (PUM1 PUF domain R5-GQW): 2.77 log2 enrichment (interaction score)
- binding signal (PUM1 PUF domain R5-MYS): 3.54 log2 enrichment (interaction score)
- binding signal (PUM1 PUF domain R5-TRG): 2.97 log2 enrichment (interaction score)
- binding signal (PUM1 PUF domain R5-GLW): 1.6 log2 enrichment (interaction score)

Sequence: GGCUAGAACUAGUGGAUCCCCCGGCGCCCGGCGGCUCGAGCCCGGGUAAGCGUAAAUAGUCUGCAUGCCGCCGGGCGCCAUGCCUGCAGGUCGACUCUAGAAAACAUG
- binding signal (PUM1 PUF domain R8-RWK): 6.98 log2 enrichment (interaction score)
- binding signal (PUM1 PUF domain R8-RFH): 4.72 log2 enrichment (interaction score)
- binding signal (PUM1 PUF domain R8-RFP): 5.8 log2 enrichment (interaction score)

Sequence: GGCUAGAACUAGUGGAUCCCCCGGCGCCCGGCGGCUCGAGCCCGGGUAAGUGUAAAUAGUCUGCAUGCCGCCGGGCGCCAUGCCUGCAGGUCGACUCUAGAAAACAUG
- binding signal (PUM1 PUF domain R8-RWK): 6.43 log2 enrichment (interaction score)
- binding signal (PUM1 PUF domain R6-CHR): 3.81 log2 enrichment (interaction score)
- binding signal (PUM1 PUF domain R8-RFH): 4.43 log2 enrichment (interaction score)
- binding signal (PUM1 PUF domain R5-MYS): 2.4 log2 enrichment (interaction score)
- binding signal (PUM1 PUF domain R5-TRG): 2.68 log2 enrichment (interaction score)
- binding signal (PUM1 PUF domain R5-GLW): 2.11 log2 enrichment (interaction score)
- binding signal (PUM1 PUF domain R4-VSL): 2.71 log2 enrichment (interaction score)
- binding signal (PUM1 PUF domain R6-VFQ): 3.65 log2 enrichment (interaction score)
- binding signal (PUM1 PUF domain R6-LWQ): 5.83 log2 enrichment (interaction score)

Sequence: GGCUAGAACUAGUGGAUCCCCCGGCGCCCGGCGGCUCGAGCCCGGGUAAGUGUCAAUAGUCUGCAUGCCGCCGGGCGCCAUGCCUGCAGGUCGACUCUAGAAAACAUG
- binding signal (PUM1 PUF domain R5-RGW): 2.31 log2 enrichment (interaction score)
- binding signal (PUM1 PUF domain R5-KGD): 3.76 log2 enrichment (interaction score)
- binding signal (PUM1 PUF domain R5-HKE): 3.67 log2 enrichment (interaction score)

Sequence: GGCUAGAACUAGUGGAUCCCCCGGCGCCCGGCGGCUCGAGCCCGGGUAAGUGUAAAGAGUCUGCAUGCCGCCGGGCGCCAUGCCUGCAGGUCGACUCUAGAAAACAUG
- binding signal (PUM1 PUF domain R2-DWE): 9.59 log2 enrichment (interaction score)

Sequence: GGCUAGAACUAGUGGAUCCCCCGGCGCCCGGCGGCUCGAGCCCGGGUAAGUGUAAUUAGUCUGCAUGCCGCCGGGCGCCAUGCCUGCAGGUCGACUCUAGAAAACAUG
- binding signal (PUM1 PUF domain R3-RTW): 2.38 log2 enrichment (interaction score)

Sequence: GGCUAGAACUAGUGGAUCCCCCGGCGCCCGGCGGCUCGAGCCCGGGUAAGUGUAUAUAGUCUGCAUGCCGCCGGGCGCCAUGCCUGCAGGUCGACUCUAGAAAACAUG
- binding signal (PUM1 PUF domain R4-VPQ): 2.78 log2 enrichment (interaction score)

Sequence: GGCUAGAACUAGUGGAUCCCCCGGCGCCCGGCGGCUCGAGCCCGGGUAAGUGAAAAUAGUCUGCAUGCCGCCGGGCGCCAUGCCUGCAGGUCGACUCUAGAAAACAUG
- binding signal (PUM1 PUF domain R6-VFQ): 8.19 log2 enrichment (interaction score)

Sequence: GGCUAGAACUAGUGGAUCCCCCGGCGCCCGGCGGCUCGAGCCCGGGUAAGUGUAAAUCGUCUGCAUGCCGCCGGGCGCCAUGCCUGCAGGUCGACUCUAGAAAACAUG
- binding signal (PUM1 PUF domain R1-KSN): 4.24 log2 enrichment (interaction score)
